CYP2C9 inhib: inhibitors of human CYP2C9 | P11712 | CYP2C9 Supersomes, luciferin-H conversion, luminescence | inhibition, % at 5 µM | 96,000 compounds, 20% hits;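 active means blocking of liver enzyme CYP2C9 beyond about 50% at 5 µM, limit read from the data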
Target sequence (P11712 whole entry, looked up): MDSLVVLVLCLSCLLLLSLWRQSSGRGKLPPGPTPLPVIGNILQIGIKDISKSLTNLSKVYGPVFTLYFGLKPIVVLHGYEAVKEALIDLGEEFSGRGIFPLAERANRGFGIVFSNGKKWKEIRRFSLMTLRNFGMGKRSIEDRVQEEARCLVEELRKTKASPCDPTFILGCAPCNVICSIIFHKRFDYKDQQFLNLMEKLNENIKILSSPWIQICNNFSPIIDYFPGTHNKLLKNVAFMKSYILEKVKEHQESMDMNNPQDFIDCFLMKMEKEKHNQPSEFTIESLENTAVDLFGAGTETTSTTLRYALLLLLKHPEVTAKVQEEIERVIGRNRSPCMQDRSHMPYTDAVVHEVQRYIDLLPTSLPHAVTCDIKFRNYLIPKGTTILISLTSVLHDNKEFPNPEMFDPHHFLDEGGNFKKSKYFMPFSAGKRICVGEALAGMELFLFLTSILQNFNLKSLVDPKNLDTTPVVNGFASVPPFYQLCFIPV
CYP2C19 act: cytochrome P450 2C19 (human) activation; P33261; recombinant CYP2C19, luciferin-H EGE luminescence; active compounds read high; 0 = fully inhibited enzyme, 1 = untreated enzyme; activation factor at 5 µM; 96,000 tested, under 10 active; AID 1025;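 active means activation factor of at least 2 at 5 µM in the primary screen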
CYP2C9 act: CYP2C9 (human) activation | P11712 | recombinant CYP2C9, luciferin-H conversion, luminescence; active compounds read high; factor 1 = untreated enzyme, 0 = blocked | activation factor at 5 µM | 96,000 compounds, 1.4% hits;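 active means activation factor of 2 or more for CYP2C9 at a 5 µM dose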
Cav3 T inh: blocks human Cav3.2 T-type calcium channel; O95180; Cav3.2-expressing cells, Fluo-4 calcium fluorescence FDSS; active compounds read low; B-score at 10 µM; 100,000 compounds, 4% hits; AID 449739;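 active means single-dose well whose peak fluorescence ratio is a statistical outlier from its plate by either plate-standardised score or position-corrected B-score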
CYP2C19 inhib: blocks human cytochrome P450 2C19. P33261. CYP2C19 Supersomes, luciferin-H EGE luminescence, 30 min. inhibition, % at 5 µM. 96,000 compounds, 21% hits. AID 778;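 active means CYP2C19 inhibition above a set limit at 5 µM in the primary screen, cut at about 50% in these data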
Of the large screens only hits and unclear results are named; the others gave an inactive call. Compounds with a hit are over-represented: about 27% of the library has one in this group of screens.

CCN1CCc2c(C#N)c(N3CCOCC3)nc(NCCO)c2C1	none
O=C(COC(=O)c1ccccn1)Nc1ncc(C(F)(F)F)cc1Cl	none
CCOC(=O)CSc1cccc2cccnc12	none (no result: CYP2C9 inhib, CYP2C19 act, CYP2C9 act, CYP2C19 inhib)
COc1nn(CC(=O)N2N=C(C(F)F)CC2(O)C(F)F)cc1[N+](=O)[O-] (configuration not stated)	none (no result: CYP2C9 inhib, CYP2C19 act, CYP2C9 act, CYP2C19 inhib)
CCCCNC(=O)c1ccccc1NC(=O)CCSc1ccccc1	CYP2C9 inhib 81.0, CYP2C19 inhib 93.3
CCC(=O)c1cccc2c1N=CC1=C(CC(C)(C)CC1=O)N2	CYP2C9 inhib 55
COc1ccc(N(CC(=O)N2CCN(c3ccccc3)CC2)S(=O)(=O)c2c(C)noc2C)cc1	CYP2C19 inhib 65
C=C(CO)C1Cc2cc(C(C)=O)ccc2O1 (configuration not stated)	none (no result: CYP2C9 inhib, CYP2C19 act, CYP2C9 act, CYP2C19 inhib)
CC1CN(C(=S)NC(=O)c2ccc([N+](=O)[O-])cc2)CC(C)O1 (configuration not stated)	none
COC(=O)CCC(=O)NC(=S)Nc1cc(Cl)ccc1Cl	CYP2C9 inhib 53, CYP2C19 inhib 54
CC1CCN(S(=O)(=O)c2ccc3[nH]c(=O)c(=O)[nH]c3c2)CC1	none
O=C(CN1C(=O)NC2(CCOc3ccccc32)C1=O)Nc1ccc2c(c1)OCCO2 (configuration not stated)	CYP2C9 inhib 50
Cc1cc(C(=O)OC(C)C(=O)Nc2nc(-c3ccccc3)cs2)c(C)o1 (configuration not stated)	CYP2C9 inhib 96, CYP2C19 inhib 89
CCOC(=O)c1cnn(CC2CCCCC2)c1N	CYP2C9 inhib 92.4, CYP2C19 inhib 60.5
CCN1CCN(CC(=O)c2c[nH]c3ccc(C)cc23)CC1	CYP2C9 inhib 50.9
CC/C=C\[C@H](O)[C@H](O)C1=C(C)C(=O)[C@]2(O1)C(=O)N[C@@](OC)(C(=O)c1ccccc1)C2O (some centres not stated)	none (no result: CYP2C9 inhib, CYP2C19 act, CYP2C9 act, CYP2C19 inhib)
O=C(O)CSC1CC(=O)N(c2ccc(Cl)c(Cl)c2)C1=O (configuration not stated)	CYP2C19 inhib 64
Cc1c(NC(=O)c2ccc(F)c(S(=O)(=O)N3CCOCC3)c2)c(=O)n(-c2ccccc2)n1C	none
CC(O)CN1C(=O)C(CC(=O)Nc2ccc(Cl)cc2)SC1=Nc1ccccc1 (configuration not stated)	CYP2C9 inhib 66.9, CYP2C19 inhib 72.0
CCCN1C(=O)c2ccc(C(=O)NC3=NCCS3)cc2C1=O	none
O=S(=O)(NCCc1cn2ccccc2n1)c1ccc2c(c1)CCCC2	none (no result: CYP2C9 inhib, CYP2C19 act, CYP2C9 act, CYP2C19 inhib)
COc1cccc(C(=O)Nc2ccc(N3CCN(S(C)(=O)=O)CC3)cc2)c1	none
CCOC(=O)C1=C(C)N(CCCC(=O)O)C(=O)NC1c1ccccc1OS(=O)(=O)c1ccc(C)cc1 (configuration not stated)	none (no result: CYP2C9 inhib, CYP2C19 act, CYP2C9 act, CYP2C19 inhib)
O=C1CC(N2CCC(c3nc4ccccc4o3)CC2)C(=O)N1c1cc(Cl)cc(Cl)c1 (configuration not stated)	CYP2C9 inhib 78
CC(C)C(NC(=O)c1cccs1)C(=O)NC1=NCCS1 (configuration not stated)	CYP2C19 inhib 54
O=C(CCc1nc(-c2ccccc2F)no1)NC1CCCCCC1	none
CC(C)NC(=O)c1cc2c(-c3ccc(Cl)cc3)nn(C)c2s1	none
Brc1cccc(-c2nc(-c3ccncc3)no2)c1	CYP2C9 inhib 52, CYP2C19 inhib 97
CN(Cc1ccccc1)C(=O)c1cc2ccccc2o1	CYP2C19 inhib 94.0
COc1ccc(F)cc1S(=O)(=O)N1CCCN(S(=O)(=O)c2cc(F)ccc2OC)CC1	CYP2C19 inhib 99
COc1ccc(C(CC(=O)N2CCCC(C)C2)c2c(OC)cc(OC)c3c(-c4ccccc4)cc(=O)oc23)cc1 (configuration not stated)	none (no result: CYP2C9 inhib, CYP2C19 act, CYP2C9 act, CYP2C19 inhib)
CC1CC(C)CN(S(=O)(=O)c2ccc(C(=O)Nc3sccc3C(N)=O)cc2)C1 (configuration not stated)	none
COc1ccccc1CNC(=O)COC(=O)c1cc(-c2ccco2)nc2ccccc12	CYP2C9 inhib 52
N#CCCn1cc(C(CC(=O)c2ccccc2)C(=O)O)c2ccccc21 (configuration not stated)	none (no result: CYP2C9 inhib, CYP2C19 act, CYP2C9 act, CYP2C19 inhib)
CCCCN(CCCC)S(=O)(=O)c1ccc2oc(C(=O)N3CCOCC3)c(C)c2c1	Cav3 T inh -4.7
Cc1ccc(NC(=O)CCSc2nnc(-c3ccco3)o2)cc1	none
COCc1[nH][nH]c(=O)c1C=Nc1ccc(Oc2ccccc2)cc1	CYP2C19 inhib 66
CC(=O)c1ccc2c3c(cccc13)CC2	CYP2C9 act 3.6

Compound activity (PubChem)
